According to PubChem BioAssay (NCI):
The panel holds about 79,000 compounds, 15% with a hit somewhere; the sample as a whole holds those more often. Unmarked numbers belong to inactive results. Calls of active or inactive are those of the source. Cut-off read from the data, not from the text of the source: active = growth inhibition above about 70%; inactive = the rest.

Columns and labels:
[1] = NCI Yeast Anticancer Drug Screen. Data for the rad50 strain (AID 155);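 note: 0% = growth of vehicle-only cultures of the same strain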; conditions: S. cerevisiae rad50 strain growth inhibition, stronger effect = higher value
Outline: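 Readout: growth inhibition relative to vehicle-treated cultures. Compound exposure was carried out in a genetically defined yeast strain deficient in DNA damage repair.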

[2] = NCI Yeast Anticancer Drug Screen. Data for the mec2-1 strain (AID 157); conditions: S. cerevisiae mec2-1 strain, stronger effect = higher value
Outline: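 Vehicle-treated cultures served as reference for growth inhibition of compound-exposed mec2-1 yeast.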

[3] = NCI Yeast Anticancer Drug Screen. Data for the sgs1 mgt1 strain (AID 161);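 note: 0% = growth of cultures given vehicle only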; conditions: S. cerevisiae sgs1 mgt1 strain, stronger effect = higher value
Outline: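 Read-out: growth inhibition vs vehicle controls. Cells: mutant yeast strain deficient in DNA damage repair.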

[4] = NCI Yeast Anticancer Drug Screen. Data for the cln2 rad14 strain (AID 165);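 note: 0% = growth equal to vehicle treated cultures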; conditions: S. cerevisiae cln2 rad14 strain, stronger effect = higher value
Outline: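 Each compound was tested on cln2 rad14 yeast. Inhibition of growth was calculated against vehicle-exposed controls.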

[5] = NCI Yeast Anticancer Drug Screen. Data for the bub3 strain (AID 167); conditions: S. cerevisiae bub3 mutant strain, stronger effect = higher value
Outline: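 Readout: yeast growth inhibition, expressed relative to vehicle-only wells. The test organism is a mutant strain from a panel with lesions in DNA repair or checkpoint genes.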

[6] = NCI Yeast Anticancer Drug Screen. Data for the mlh1 rad18 strain (AID 175); conditions: S. cerevisiae mlh1 rad18 strain growth inhibition, stronger effect = higher value
Outline: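 Vehicle-treated cultures served as the reference for growth inhibition in a yeast strain carrying DNA damage repair alterations exposed to each compound.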

[7] = at 5.0 µM (retest, dose inferred, filed as 0.5)
[8] = at 50.0 µM (retest, dose inferred, filed as 5.0)

Compound | growth inhibition [1, 7] | growth inhibition [1, 8] | growth inhibition ([1]; at 50.0 µM) | growth inhibition [2, 7] | growth inhibition [2, 8] | growth inhibition ([2]; at 50.0 µM) | growth inhibition [3, 7] | growth inhibition [3, 8] | growth inhibition ([3]; at 50.0 µM) | growth inhibition [4, 7] | growth inhibition [4, 8] | growth inhibition ([4]; at 50.0 µM) | growth inhibition [5, 7] | growth inhibition [5, 8] | growth inhibition ([5]; at 50.0 µM) | growth inhibition [6, 7] | growth inhibition [6, 8] | growth inhibition ([6]; at 50.0 µM)
CCc1ccc(/C=C/c2ccc([N+](=O)[O-])cc2)nc1 | 0% | 68% | 62.2% | -5% | 41% | 40.6% | -5% | 42% | 33.5% | 6% | 39% | 7.1% | -5% | -8% | 45.9% | 3% | 44% | 69.5%
Nc1cc(Cl)c(I)cc1Cl | 7% | 98% (active) | 74.5% (active) | -15% | 99% (active) | 15.8% | -1% | 100% (active) | 50.1% | -7% | 97% (active) | 32.3% | -8% | 99% (active) | 69.2% | 34% | 99% (active) | 86.8% (active)
O=C(C[n+]1ccccc1Cl)c1ccc(F)cc1 | -3% | 99% (active) | -8% | -1% | 100% (active) | -0.8% | -1% | 99% (active) | 11.7% | -3% | 99% (active) | 79.5% (active) | 4% | 99% (active) | 1.45% | -1% | 99% (active) | -12%
Cc1sc(Cc2ccccc2)nc1-c1ccc(N=Cc2ccc(N(CCOS(C)(=O)=O)CCOS(C)(=O)=O)cc2)cc1 | 53% | 95% (active) | 94% (active) | -10% | 97% (active) | 97.8% (active) | 32% | 95% (active) | 96.5% (active) | 38% | 95% (active) | 93.8% (active) | 1% | 94% (active) | 91.3% (active) | 82% (active) | 95% (active) | 96.5% (active)
Clc1ccc(CN2COc3c(ccc4ccccc34)C2)cc1 | 10% | 78% (active) | 88.8% (active) | 3% | 43% | 59.8% | 13% | 97% (active) | 83.2% (active) | 0% | 85% (active) | 61.1% | -4% | 96% (active) | 89.9% (active) | 1% | 96% (active) | 59%
CC(=O)NCCN(C)C | 2% | -1% | 93.5% (active) | 2% | -4% | 97% (active) | 6% | -1% | 84.1% (active) | -2% | -3% | 85.7% (active) | -3% | 0% | 92.5% (active) | 4% | 4% | 88.8% (active)
NNC(=O)C(=O)N/N=C(/CCC(=O)NCCc1ccccc1)CC(=O)c1ccccc1 | 1% | 3% | 28.5% | 1% | 2% | 3.05% | -2% | 4% | 9.1% | -3% | 1% | 6.15% | 0% | 0% | -3.3% | -2% | -3% | 22.6%
CCCCC#CC(=O)OCCC | -1% | 2% | 26.6% | 0% | 2% | 15.8% | 2% | 2% | 22.4% | -1% | -1% | 85.5% (active) | 1% | 0% | -22.4% | -2% | -1% | -9.75%
CN(C)C(=S)SC1(CN2CCOCC2)COc2c(Cl)cc(Cl)cc2C1=O (configuration not stated) | 1% | 97% (active) | 90.4% (active) | 3% | 96% (active) | 76.2% (active) | 3% | 97% (active) | 95.3% (active) | 6% | 96% (active) | 75% (active) | 5% | 96% (active) | 79.3% (active) | 1% | 97% (active) | 89.5% (active)
